{
  "source": "ChEMBL document CHEMBL5598561",
  "about": "“ASAP - In vitro binding kinetics” (2024)",
  "molecular_target": "Nonstructural protein 3 (Zika virus) (UniProt A0A024AXB9)",
  "sequence (A0A024AXB9 as listed by the source)": "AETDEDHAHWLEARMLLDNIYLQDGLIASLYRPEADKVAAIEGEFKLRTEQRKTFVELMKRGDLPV",
  "data": [
    {"smiles": "O=C(Nc1ccc2c(c1)CNC2)c1cc(Cl)cc(C2CC2)c1", "values": [
      {"measurement": "pKD", "setting": "PRVABC59, Concentration 10.0 uM, Immobilization level 10000.0 pg/mm2, Rmax 36.0 pg/mm2, ka 451548.811 M-1s-1, kd 1.111 1/s", "result": 5.61},
      {"measurement": "pKD", "setting": "PRVABC59, Concentration 10.0 uM, Immobilization level 12000.0 pg/mm2, Rmax 40.0 pg/mm2, ka 259383.571 M-1s-1, kd 0.558 1/s", "result": 5.67},
      {"measurement": "pKD", "setting": "PRVABC59, Concentration 10.0 uM, Immobilization level 13000.0 pg/mm2, Rmax 32.0 pg/mm2, ka 444846.323 M-1s-1, kd 0.765 1/s", "result": 5.76}
    ]},
    {"smiles": "CNC(=O)[C@H](Nc1ccc2c(c1)CNC2)c1cccc2[nH]ncc12", "values": [
      {"measurement": "pKD", "setting": "PRVABC59, Concentration 10.0 uM, Immobilization level 3900.0 pg/mm2, Rmax 32.0 pg/mm2, ka 221759.296 M-1s-1, kd 2.211 1/s", "result": 5},
      {"measurement": "pKD", "setting": "PRVABC59, Concentration 10.0 uM, Immobilization level 4900.0 pg/mm2, Rmax 43.0 pg/mm2, ka 260065.267 M-1s-1, kd 2.378 1/s", "result": 5.04},
      {"measurement": "pKD", "setting": "PRVABC59, Concentration 10.0 uM, Immobilization level 5500.0 pg/mm2, Rmax 48.0 pg/mm2, ka 212060.721 M-1s-1, kd 2.045 1/s", "result": 5.02},
      {"measurement": "pKD", "setting": "PRVABC59, Concentration 10.0 uM, Immobilization level 10000.0 pg/mm2, Rmax 60.0 pg/mm2, ka 93401.957 M-1s-1, kd 2.887 1/s", "result": 4.51},
      {"measurement": "pKD", "setting": "PRVABC59, Concentration 10.0 uM, Immobilization level 12000.0 pg/mm2, Rmax 22.0 pg/mm2, ka 158759.097 M-1s-1, kd 1.348 1/s", "result": 5.07},
      {"measurement": "pKD", "setting": "PRVABC59, Concentration 10.0 uM, Immobilization level 13000.0 pg/mm2, Rmax 39.0 pg/mm2, ka 126882.155 M-1s-1, kd 1.56 1/s", "result": 4.91}
    ]},
    {"smiles": "Cc1ccc2cc(Cl)cc(C(=O)Nc3ccc4c(c3)CNC4)c2n1", "values": [
      {"measurement": "pKD", "setting": "PRVABC59, Concentration 10.0 uM, Immobilization level 10000.0 pg/mm2, Rmax 26.0 pg/mm2, ka 93254.644 M-1s-1, kd 1.647 1/s", "result": 4.75},
      {"measurement": "pKD", "setting": "PRVABC59, Concentration 10.0 uM, Immobilization level 12000.0 pg/mm2, Rmax 38.0 pg/mm2, ka 56274.373 M-1s-1, kd 0.881 1/s", "result": 4.8},
      {"measurement": "pKD", "setting": "PRVABC59, Concentration 10.0 uM, Immobilization level 13000.0 pg/mm2, Rmax 28.0 pg/mm2, ka 92341.007 M-1s-1, kd 1.18 1/s", "result": 4.89}
    ]},
    {"smiles": "Cc1ncc(Br)cc1C(=O)Nc1ccc2c(c1)CNC2", "values": [
      {"measurement": "pKD", "setting": "PRVABC59, Concentration 10.0 uM, Immobilization level 3900.0 pg/mm2, Rmax 35.0 pg/mm2, ka 305396.759 M-1s-1, kd 1.511 1/s", "result": 5.3},
      {"measurement": "pKD", "setting": "PRVABC59, Concentration 10.0 uM, Immobilization level 4900.0 pg/mm2, Rmax 50.0 pg/mm2, ka 284203.309 M-1s-1, kd 1.434 1/s", "result": 5.3},
      {"measurement": "pKD", "setting": "PRVABC59, Concentration 10.0 uM, Immobilization level 5500.0 pg/mm2, Rmax 66.0 pg/mm2, ka 223031.106 M-1s-1, kd 1.457 1/s", "result": 5.18},
      {"measurement": "pKD", "setting": "PRVABC59, Concentration 10.0 uM, Immobilization level 12000.0 pg/mm2, Rmax 11.0 pg/mm2, ka 147874.405 M-1s-1, kd 1.474 1/s", "result": 5},
      {"measurement": "pKD", "setting": "PRVABC59, Concentration 10.0 uM, Immobilization level 13000.0 pg/mm2, ka 192202.373 M-1s-1, kd 1.118 1/s", "result": 5.24}
    ]},
    {"smiles": "N#Cc1cc(C(=O)Nc2ccc3c(c2)CNC3)cc(C(F)(F)F)c1", "values": [
      {"measurement": "pKD", "setting": "PRVABC59, Concentration 1.0 uM, Immobilization level 3900.0 pg/mm2, Rmax 43.0 pg/mm2, ka 266866.495 M-1s-1, kd 1.179 1/s", "result": 5.36},
      {"measurement": "pKD", "setting": "PRVABC59, Concentration 10.0 uM, Immobilization level 4900.0 pg/mm2, Rmax 32.0 pg/mm2, ka 534169.763 M-1s-1, kd 0.781 1/s", "result": 5.84},
      {"measurement": "pKD", "setting": "PRVABC59, Concentration 10.0 uM, Immobilization level 5500.0 pg/mm2, Rmax 33.0 pg/mm2, ka 604018.636 M-1s-1, kd 0.866 1/s", "result": 5.84},
      {"measurement": "pKD", "setting": "PRVABC59, Concentration 10.0 uM, Immobilization level 10000.0 pg/mm2, Rmax 37.0 pg/mm2, ka 362843.113 M-1s-1, kd 0.996 1/s", "result": 5.56},
      {"measurement": "pKD", "setting": "PRVABC59, Concentration 10.0 uM, Immobilization level 12000.0 pg/mm2, Rmax 65.0 pg/mm2, ka 232125.016 M-1s-1, kd 0.861 1/s", "result": 5.43},
      {"measurement": "pKD", "setting": "PRVABC59, Concentration 10.0 uM, Immobilization level 13000.0 pg/mm2, Rmax 45.0 pg/mm2, ka 383567.228 M-1s-1, kd 0.798 1/s", "result": 5.68}
    ]},
    {"smiles": "N#Cc1cc(Cl)cc([C@H](C#N)Nc2ccc3c(c2)CNC3)c1", "values": [
      {"measurement": "pKD", "setting": "PRVABC59, Concentration 10.0 uM, Immobilization level 10000.0 pg/mm2, Rmax 24.0 pg/mm2, ka 238302.252 M-1s-1, kd 1.184 1/s", "result": 5.3},
      {"measurement": "pKD", "setting": "PRVABC59, Concentration 10.0 uM, Immobilization level 12000.0 pg/mm2, Rmax 44.0 pg/mm2, ka 146250.163 M-1s-1, kd 0.612 1/s", "result": 5.38},
      {"measurement": "pKD", "setting": "PRVABC59, Concentration 10.0 uM, Immobilization level 13000.0 pg/mm2, Rmax 28.0 pg/mm2, ka 315015.409 M-1s-1, kd 0.863 1/s", "result": 5.56}
    ]},
    {"smiles": "O=C(NC[C@H]1CCCO1)[C@H](Nc1ccc2c(c1)CNC2)c1cc(Cl)cc2[nH]ncc12", "values": [
      {"measurement": "pKD", "setting": "PRVABC59, Concentration 10.0 uM, Immobilization level 10000.0 pg/mm2, Rmax 25.0 pg/mm2, ka 729483.46 M-1s-1, kd 0.307 1/s", "result": 6.38},
      {"measurement": "pKD", "setting": "PRVABC59, Concentration 10.0 uM, Immobilization level 12000.0 pg/mm2, Rmax 48.0 pg/mm2, ka 423834.605 M-1s-1, kd 0.21 1/s", "result": 6.31},
      {"measurement": "pKD", "setting": "PRVABC59, Concentration 10.0 uM, Immobilization level 13000.0 pg/mm2, Rmax 36.0 pg/mm2, ka 640560.866 M-1s-1, kd 0.251 1/s", "result": 6.41}
    ]},
    {"smiles": "NCCc1cccc(NC(=O)c2cc(Cl)cc3[nH]ncc23)c1", "values": [
      {"measurement": "pKD", "setting": "PRVABC59, Concentration 10.0 uM, Immobilization level 3900.0 pg/mm2, Rmax 45.0 pg/mm2, ka 242931.571 M-1s-1, kd 0.931 1/s", "result": 5.42},
      {"measurement": "pKD", "setting": "PRVABC59, Concentration 10.0 uM, Immobilization level 4900.0 pg/mm2, Rmax 34.0 pg/mm2, ka 409629.847 M-1s-1, kd 0.648 1/s", "result": 5.8},
      {"measurement": "pKD", "setting": "PRVABC59, Concentration 10.0 uM, Immobilization level 5500.0 pg/mm2, Rmax 28.0 pg/mm2, ka 470049.02 M-1s-1, kd 0.591 1/s", "result": 5.9},
      {"measurement": "pKD", "setting": "PRVABC59, Concentration 10.0 uM, Immobilization level 10000.0 pg/mm2, Rmax 29.0 pg/mm2, ka 565007.877 M-1s-1, kd 0.814 1/s", "result": 5.84},
      {"measurement": "pKD", "setting": "PRVABC59, Concentration 10.0 uM, Immobilization level 12000.0 pg/mm2, Rmax 46.0 pg/mm2, ka 296699.948 M-1s-1, kd 0.701 1/s", "result": 5.63},
      {"measurement": "pKD", "setting": "PRVABC59, Concentration 10.0 uM, Immobilization level 13000.0 pg/mm2, Rmax 42.0 pg/mm2, ka 451227.872 M-1s-1, kd 0.736 1/s", "result": 5.79}
    ]},
    {"smiles": "Cc1ccc(NC(=O)c2cc(Cl)cc3[nH]ncc23)cc1CN", "values": [
      {"measurement": "pKD", "setting": "PRVABC59, Concentration 10.0 uM, Immobilization level 3900.0 pg/mm2, Rmax 48.0 pg/mm2, ka 216599.094 M-1s-1, kd 1.609 1/s", "result": 5.13},
      {"measurement": "pKD", "setting": "PRVABC59, Concentration 10.0 uM, Immobilization level 4900.0 pg/mm2, Rmax 54.0 pg/mm2, ka 242573.531 M-1s-1, kd 1.329 1/s", "result": 5.26},
      {"measurement": "pKD", "setting": "PRVABC59, Concentration 10.0 uM, Immobilization level 5500.0 pg/mm2, Rmax 70.0 pg/mm2, ka 222473.098 M-1s-1, kd 1.517 1/s", "result": 5.17},
      {"measurement": "pKD", "setting": "PRVABC59, Concentration 10.0 uM, Immobilization level 10000.0 pg/mm2, Rmax 57.0 pg/mm2, ka 286418.042 M-1s-1, kd 1.725 1/s", "result": 5.22},
      {"measurement": "pKD", "setting": "PRVABC59, Concentration 10.0 uM, Immobilization level 12000.0 pg/mm2, Rmax 54.0 pg/mm2, ka 243003.449 M-1s-1, kd 1.258 1/s", "result": 5.29},
      {"measurement": "pKD", "setting": "PRVABC59, Concentration 10.0 uM, Immobilization level 13000.0 pg/mm2, Rmax 74.0 pg/mm2, ka 258887.039 M-1s-1, kd 1.289 1/s", "result": 5.3}
    ]},
    {"smiles": "O=C(Nc1ccc2c(c1)CNC2)c1ccc(F)c2[nH]ncc12", "values": [
      {"measurement": "pKD", "setting": "PRVABC59, Concentration 10.0 uM, Immobilization level 10000.0 pg/mm2, Rmax 1.0 pg/mm2, ka 202467.762 M-1s-1, kd 1.761 1/s", "result": 5.06},
      {"measurement": "pKD", "setting": "PRVABC59, Concentration 10.0 uM, Immobilization level 12000.0 pg/mm2, Rmax 8.0 pg/mm2, ka 155094.955 M-1s-1, kd 1.71 1/s", "result": 4.96},
      {"measurement": "pKD", "setting": "PRVABC59, Concentration 10.0 uM, Immobilization level 13000.0 pg/mm2, ka 200831.038 M-1s-1, kd 1.747 1/s", "result": 5.06}
    ]}
  ]
}
